# Results filed as inconclusive are left out. Entries that show only a call come without a potency. Unmarked numbers belong to inactive results. Calls of active or inactive are those of the source. The call rests on the fitted dose curve; in most records, active means well fitted cell-killing curve with a large enough effect in the repeat runs; inconclusive means weak or mixed curves, or effect the other way; inactive means flat fitted curve, though single readings scatter.
# Assay: cAMP Responsive Elements (CRE) small molecule antagonists, cell-based qHTS assay: qHTS cell viability counter screen (AID 2060913); further: nearly all actives have a fitted effect of over 40% in size
# Conditions: CRE-bla HEK293T viability, CellTiter-Glo luminescence, 5 h; series mostly up to 92.4 µM
# From the text: U.S. Tox21 Program National Center for Advancing Translational Sciences [NCATS] Division of Preclinical Innovation [DPI] U.S. Environmental Protection Agency [EPA] National Institutes of Environmental Health Sciences [NIEHS] National Toxicology Program [NTP] U.S. Food and Drug Administration [FDA] Tox21 Assay Overview: CREB (cyclic-AMP Responsive Element Binding Protein) is a cellular transcription factor. It binds to certain DNA sequences called cAMP Responsive Elements (CRE) and regulates the transcription of the genes. […] This cell line can be used to find agonists/antagonists of the cyclic AMP signaling pathway. The activation of the report gene under culture conditions can be detected by fluorescence intensity. This cell line has been used to screen the Tox21 10K compound library to identify agonists that induce oxidative stress. The cytotoxicity of the Tox21 compound library against the CRE-bla cell line was tested in parallel by measuring the cell viability using CellTiter-Glo assay (Promega, Madison, WI) in the same wells.
# Tox21 Assay Protocol Summary: CRE-bla Hek 293T cells were suspended in assay medium (DMEM containing 10% dialyzed FBS, 0.1 mM NEAA, 1 mM sodium pyruvate and 25 mM HEPES) and dispensed at 2,000 cells/4 uL /well into 1536-well black wall/clear bottom plates using a Multidrop Combi (ThermoFisher Scientific, Waltham, MA) dispenser. After the assay plates were incubated at 37 C/5% CO2 for 18 hrs, 23 nL of compounds dissolved in DMSO, positive controls or DMSO only was transferred to the assay plate by a pintool workstation (Kalypsys, San Diego, CA), followed by addition of 1 uL of 1.25uM NKH477 (0.25 uM as final concentration) in assay medium using a Flying Reagent Dispenser (Aurora Discovery, San Diego, CA). The plates were incubated at 37 C and 5% CO2 for 3 hrs. Then 1 uL of LiveBLAzer B/G FRET substrate (Invitrogen, Carlsbad, CA) was added to each well using Bioraptr Flying Reagent Dispenser (FRD, Aurora Discovery, San Diego, CA). The plates were incubated at room temperature for 2 h, then fluorescence intensities were measured using an Envision plate reader (PerkinElmer, Shelton, CT) at Excitation 405nm, Emission 460nm and 530nm. The % activity was determined from the ratio of 460nm/530nm. For cell viability readout that measures cytotoxicity, 4 uL /well of CellTiter-Glo reagent was added into the assay plates using Bioraptr FRD. After 30 min incubation at room temperature, the luminescence intensity in the assay plates was measured using a ViewLux (PerkinElmer, Shelton, CT) plate reader.
# Potency means the concentration at half of the fitted maximal effect.
SMILES,Potency,"viability change, negative = cytotoxic"
Cc1cc(Cc2ccc(N)c(C)c2)ccc1N,inactive,–
C=CCCCCCCCCC(=O)O,inactive,–
CC(=O)CCC(C)C,inactive,–
Cn1cc(C(=O)[C@@H]2CCc3nc[nH]c3C2)c2ccccc21,inactive,–
CC1(C)OC[C@@H]2O[C@@]3(C(=O)O)OC(C)(C)O[C@H]3[C@@H]2O1,inactive,–
CSc1ccc(O)cc1C,inactive,–
CC(C)COC(=O)COc1ccc(Cl)cc1Cl,inactive,–
Cc1ccc(O)cc1,inactive,–
O=c1[nH]c(=O)c2ccccc2o1,inactive,–
Nc1ccc(S(=O)(=O)O)cc1,inactive,–
CC(C)NCCCC1(C(N)=O)c2ccccc2-c2ccccc21,inactive,–
CC(C)(C)CC(C)(C)c1ccccc1O,61.4 µM (active),–
CCOC(=O)CC(=O)c1ccccc1,inactive,–
Cc1cccc([N+](=O)[O-])c1C(=O)O,inactive,–
CC(C)(C)C1CCC(=O)CC1,inactive,–
Clc1cccc(Cl)n1,inactive,–
Cc1ccc(Nc2nccc(N(C)c3ccc4c(C)n(C)nc4c3)n2)cc1S(N)(=O)=O,inactive,–
O=C(Cn1ccnc1[N+](=O)[O-])NCc1ccccc1,inactive,–
COc1ccc(/C=C/S(=O)(=O)NC(=O)c2ccc(C)cc2Cl)cc1,inactive,–
COc1ccc(OC(F)(F)F)cc1CN[C@H]1CCCN[C@H]1c1ccccc1,inactive,–

SMILES,Potency,"viability change, negative = cytotoxic"
CCCCCCCCN(C)CCCCCCCC,inactive,–
C/C(=C(/OCCOc1ccc(Cl)cc1)c1ccc(Cl)cc1Cl)n1ccnc1,inactive,–
O=C(Nc1ncc([N+](=O)[O-])s1)c1cccs1,21.1 µM (active),–
CN(C)CCOC(=O)C(c1ccccc1)C1(O)CCCC1 (stereo not given),inactive,–
Cn1ccc2cc3c(cc21)CCN3C(=O)Nc1cccnc1,–,-0.701% [at 18.9 µM]
CNC(=O)c1c(I)c(NC(=O)CCCCC(=O)Nc2c(I)c(C(=O)O)c(I)c(C(=O)NC)c2I)c(I)c(C(=O)O)c1I,inactive,–
Cc1cc(C)cc(O)c1,inactive,–
Nc1ncn([C@@H]2O[C@H](CO)[C@@H](O)[C@H]2O)c(=O)n1,inactive,–
CCCCOc1cc(C(=O)NCCN(CC)CC)c2ccccc2n1,inactive,–
CC(C)C(=O)OCCOc1ccccc1,inactive,–
O=C(CS)Nc1ccccc1,inactive,–
CCO[Si](C)(OCC)OCC,inactive,–
N#Cc1ccc(C(c2ccc(C#N)cc2)n2cncn2)cc1,inactive,–
CCOc1ccc(N)c([N+](=O)[O-])c1,inactive,–
O=C(O)CCC(=O)C(=O)O,inactive,–
C=CC/C=C/C,inactive,–
NS(=O)(=O)c1cc(C2(O)NC(=O)c3ccccc32)ccc1Cl (stereo not given),inactive,–
CCOC(=O)Cc1cccc2ccccc12,inactive,–
CC(C)C(C)(C)C(C)(C)C(C)(C)S,inactive,–
O=C(O)CNC(=O)c1ccc([N+](=O)[O-])cc1,inactive,–

# Source: PubChem BioAssay (Tox21)
